Outcome data for 40 compounds are collected here from PubChem BioAssay (Tox21).

Results filed as inconclusive are left out. Calls of active or inactive are those of the source. The call rests on the fitted dose curve; in most records, active means well fitted cell-killing curve with a large enough effect in the repeat runs; inconclusive means weak or mixed curves; inactive means flat fitted curve, though single readings scatter.

The nature of this test: qHTS assay to identify small molecule antagonists of the estrogen receptor beta (ER-beta) signaling pathway - cell viability counter screen (AID 1259382). Further: nearly all actives have a fitted effect of over 55% in size. The conditions noted are these: ER-beta-UAS-bla HEK293T viability, CellTiter-Glo luminescence, 16 h; series mostly up to 92.4 µM. An excerpt:
U.S. Tox21 Program National Center for Advancing Translational Sciences [NCATS] NIH Chemical Genomics Center [NCGC] U.S. Environmental Protection Agency [EPA] National Institutes of Environmental Health Sciences [NIEHS] National Toxicology Program [NTP] U.S. Food and Drug Administration [FDA] Tox21 Assay Overview: Estrogen receptor (ER), a nuclear hormone receptor, plays an important role in development, metabolic homeostasis and reproduction. Two subtypes of ER, ER-alpha and ER-beta, have similar expression patterns with some uniqueness in both types. Endocrine disrupting chemicals (EDCs) and their interactions with steroid hormone receptors like ER causes disruption of normal endocrine function. To identify the compounds that inhibit ER signaling, an ER-beta-UAS-bla GripTite cell line (Life Technologies, Madison, WI, USA) containing a beta-lactamase reporter gene under the control of an UAS response element was used to screen Tox21 10K compound library. The cytotoxicity of the Tox21 compound library against the ER-beta-bla cell line was tested in parallel by measuring the cell viability using CellTiter-Glo assay in the same wells.
Tox21 Assay Protocol Summary: ER-beta-UAS-bla HEK293T cells were dispensed at 2,000 cells/4 uL of assay medium containing 2% charcoal stripped FBS per well into black wall/clear-bottom 1536-well plates using a Multidrop Combi (ThermoFisher Scientific, Waltham, MA) dispenser. After the assay plates were incubated at a 37C and 5% CO2 for 6 hr, 23 nL of compounds dissolved in DMSO, positive controls or DMSO only was transferred to the assay plate by a Pintool station (Kalypsys, San Diego, CA), followed by addition of 1 uL (1nM as final concentration) of 17-beta-estradiol (E2) in assay medium using a Flying Reagent Dispenser (FRD, Aurora Discovery, San Diego, CA). The plates were incubated at 37C and 5% CO2 for 16 hr. Then 1 uL of LiveBLAzer B/G FRET substrate was added using a Flying Reagent Dispenser, the plates were incubated at room temperature for 2 hours, and fluorescence intensity was measured by an Envision plate reader (PerkinElmer, Shelton, CT). For cell viability readout that measures cytotoxicity, 4 uL/well of CellTiter-Glo reagent was added into the assay plates using a FRD. After 30 min incubation at room temperature, the luminescence intensity in the plates was measured using a ViewLux (PerkinElmer) plate reader.
For `O=c1[nH]cnc2c1ncn2[C@@H]1O[C@H](CO)[C@@H](O)[C@H]1O`, the outcome was inactive.

With `COc1ccccc1N1CCN(CCCNc2cc(=O)n(C)c(=O)n2C)CC1`, the compound was called inactive.

With `N#Cc1ccc(C(c2ccc(C#N)cc2)n2cncn2)cc1`, the outcome was inactive.

Regarding `CC1(C)O[C@@H]2C[C@H]3[C@@H]4CCC5=CC(=O)CC[C@]5(C)[C@@]4(F)[C@@H](O)C[C@]3(C)[C@]2(C(=O)CCl)O1`, the outcome was inactive.

Regarding `Nc1cccc(S(=O)(=O)O)c1`, the outcome was inactive.

On to `Cc1ccccc1C(=O)Nc1ccc(C(=O)N2CCCC(O)c3cc(Cl)ccc32)c(C)c1` (stereo not given), for which the compound was classed as inactive.

For the compound `COC(=O)c1ccc(OC)cc1`, the result was inactive.

As for `CCCCC(CC)COC(=O)COc1cc(Cl)c(Cl)cc1Cl` (stereo not given), the result was inactive.

As for `CCCCCCCCOC(=O)CCCCCCCCC(=O)OCCCCCCCC`, the call was inactive.

On to `Oc1ccccc1C=NCc1ccccc1`, for which the compound was called inactive.

For `CCCCNc1cc(C(=O)O)cc(S(N)(=O)=O)c1Oc1ccccc1`, the result was inactive.

`Cc1ccc([N+](=O)[O-])cc1Cl`: the outcome was inactive.

Take `C=CC(C)(O)CC/C=C(\C)CCC=C(C)C` (stereo not given): the compound was classed as inactive.

As to `C=Cc1ccccc1`, the compound was classed as inactive.

As to `Cc1nnc(SCC2=C(C(=O)O)N3C(=O)[C@@H](NC(=O)Cn4cnnn4)[C@H]3SC2)s1`, the compound was called inactive.

In the case of `CC[C@H]1CC[C@H](NCc2cc3c(cc2OC)[C@H]2C[C@H]2C(=O)N3C)[C@H](c2ccccc2)N1`, the compound was called inactive.

Regarding `NC/C=C/C(=O)O`, the compound was classed as inactive.

With `Cc1ccc(C=O)s1`, the result was inactive.

As for `O=C(O)[C@@H]1CSCN1`, the outcome was inactive.

Take `Cc1ncc(CO)c(CN)c1O`: the compound was called inactive.

Consider `CC(C)(C)C1CCCCC1=O` (stereo not given), for which the result was inactive.

On to `Cc1cc(S(=O)(=O)O)c(N)cc1Cl`, for which the result was inactive.

With `COc1ccc(S(=O)(=O)Nc2nnc(CC(C)C)s2)cc1`, the compound was classed as inactive.

Consider `CC(=O)Nc1ccc(C)c(Cl)c1`, for which the outcome was inactive.

As to `C=C(C)C(=O)OCCOP(=O)(O)O`, the outcome was inactive.

Regarding `CCN(O)CC`, the call was inactive.

On to `CCCCC(=O)O[C@]1(C(=O)CO)[C@H](C)C[C@H]2[C@@H]3CCC4=CC(=O)C=C[C@]4(C)[C@@]3(F)[C@@H](O)C[C@@]21C`, for which the call was inactive.

With `O=C(O)c1cccc(Cl)c1Cl`, the compound was called inactive.

Turning to `CCCNC(C)C(=O)Nc1c(C)csc1C(=O)OC` (stereo not given), the call was inactive.

For the compound `CCCOc1ccc2c(c1)CC[C@@H]1[C@@H]2CC[C@]2(C)C(OC)CC[C@@H]12` (stereo not given in full), the result was inactive.

With `CC(C)OC(C)C`, the compound was called inactive.

Consider `CCCCCCCCCC#N`, for which the compound was called inactive.

As for `COc1nc(C)nc(NC(=O)NS(=O)(=O)c2ccccc2OCCCl)n1`, the compound was classed as inactive.

With `O=C(C(Cl)Cl)N1CCOC12CCCCC2`, the result was inactive.

On to `Nc1ccc2ccccc2c1S(=O)(=O)O`, for which the result was inactive.

`FC(F)(F)c1ccccc1`: the outcome was inactive.

For `CC(C)(C)c1ccc(OC(=O)c2ccccc2O)cc1`, the compound was called inactive.

Turning to `CC(C)Nc1nc(N)nc(Cl)n1`, the outcome was inactive.

Regarding `CCCS(=O)c1ccc2nc(NC(=O)OC)[nH]c2c1` (stereo not given), the result was inactive.

In the case of `CC(C)c1ccccc1`, the compound was classed as inactive.
